One assay concerns the target Albumin (Bos taurus) (UniProt P02769). As to the kind of experiment: bovine serum albumin binders on microarray, profiling panel, artefact control for SMM control protein annotation, biochemical, small-molecule microarray, Alexa647 label, 635/667 nm fluorescence (AID 1118).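 Further: score merges 667 nm emission intensity and signal-to-noise per printed compound spot.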 Particulars: BSA-A647 binding, fluorescence 635 nm, higher = more signal.
A short description of assay [1]: small-molecule microarray binders of probe aXIP, primary screen, biochemical, NeuroSMM set, 635/667 nm fluorescence (AID 1119).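 Further: probe is the protein aXip251-270 applied at 1 µg/mL to compound-printed slides; binding of probe to printed compounds measured as 667 nm fluorescence plus signal to noise.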 The conditions noted are these: higher = more signal, called active from +8 up or from −8 down.
Assay [2] can be described thus: small-molecule binders of probe aNOTCH3, primary screen, biochemical, small-molecule microarray, 635/667 nm fluorescence (AID 1120).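 Further: probe is a biotin-tagged antibody raised against NOTCH3 rather than NOTCH3 protein; score merges spot fluorescence near 667 nm with spot signal to noise.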 The conditions noted are these: higher = more signal.
Assay [3] can be described thus: small-molecule binders of probe aNOTCH2, primary screen, biochemical, small-molecule microarray, 635/667 nm fluorescence (AID 1121).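 Further: score merges feature fluorescence read at 667 nm with its signal to noise.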 Particulars: higher = more signal.
For assay [4], the target named is Carbonic anhydrase 2 (Homo sapiens) (UniProt P00918). As to the kind of experiment: CAII small-molecule binders, profiling panel, biochemical, small-molecule microarray, Alexa647-labelled CAII (AID 1122). Particulars: CAII-A647 binding fluorescence, higher = more signal.
A short description of assay [5]: COS7 lysate on small-molecule microarray, probe aHis, 635 nm (AID 1123).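 Further: z-score combines 667nm fluorescence intensity with signal-to-noise per printed compound spot.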 The conditions noted are these: COS7 cell lysate, fluorescence, higher = more signal.
Assay [6] in a line: compound binding in COS7 lysate, probe aLAP1, primary screen, cell lysate, small-molecule microarray (AID 1124).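 Further: lysate comes from COS7 cells expressing LAP1 and is applied at 0.3 µg/mL; score merges spot fluorescence near 667 nm with signal-to-noise over triplicate slides.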 Particulars: probe aLAP1, fluorescence, higher = more signal.
Another assay concerns Sam68 (KHDRBS1). As to the kind of experiment: Sam68 small-molecule binders, primary screen, biochemical, small-molecule microarray, 635 nm fluorescence (AID 1125).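 Further: score merges 667 nm channel intensity with signal to noise over triplicate slides.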 The conditions noted are these: small-molecule microarray binding, higher = more signal.
For assay [7], the system named is Chordin-like protein 2 (CHRDL2). Put plainly: CHRDL2 small-molecule binders, primary screen, biochemical, small-molecule microarray, 635 nm fluorescence (AID 1126).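 Further: printed compound slides probed with Chrdl2 protein at 4 µg/mL for 1 h at 4 C; score merges 667 nm emission intensity with signal to noise over three replicate slides.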 The conditions noted are these: small-molecule microarray binding, fluorescence 635 nm; higher = more signal.
Assay [8] addresses Concanavalin-A (Canavalia ensiformis) (UniProt P02866). Put plainly: ConA small-molecule binders, primary screen, artefact control for SMM control protein annotation, biochemical, small-molecule microarray, Alexa647 label, 635 nm (AID 1127).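 Further: z combines 667 nm emission intensity with signal-to-noise across three replicate slides.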 The conditions noted are these: ConA-A647 binding fluorescence, higher = more signal.

Experimental findings from PubChem BioAssay are described below.

Structures are written as SMILES. Active and inactive are the calls of the source.

Chain of Albumin (Bos taurus) (P02769 whole entry, looked up): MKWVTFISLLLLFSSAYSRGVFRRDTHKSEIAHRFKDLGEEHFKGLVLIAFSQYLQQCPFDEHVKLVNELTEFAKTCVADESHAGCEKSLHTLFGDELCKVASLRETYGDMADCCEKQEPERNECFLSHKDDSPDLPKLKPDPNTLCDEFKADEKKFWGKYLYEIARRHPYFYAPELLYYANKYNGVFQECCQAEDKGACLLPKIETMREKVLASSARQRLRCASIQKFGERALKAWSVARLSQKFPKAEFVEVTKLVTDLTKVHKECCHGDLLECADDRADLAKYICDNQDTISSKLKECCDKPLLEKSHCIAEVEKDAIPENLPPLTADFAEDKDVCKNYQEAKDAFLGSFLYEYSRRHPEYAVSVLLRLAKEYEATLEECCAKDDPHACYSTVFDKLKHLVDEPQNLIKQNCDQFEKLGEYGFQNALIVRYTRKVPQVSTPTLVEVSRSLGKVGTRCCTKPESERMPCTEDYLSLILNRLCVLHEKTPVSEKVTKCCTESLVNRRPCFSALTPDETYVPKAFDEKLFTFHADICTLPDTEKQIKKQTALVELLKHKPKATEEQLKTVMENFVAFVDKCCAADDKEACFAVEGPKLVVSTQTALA
Chain of Concanavalin-A (Canavalia ensiformis) (P02866 whole entry, looked up): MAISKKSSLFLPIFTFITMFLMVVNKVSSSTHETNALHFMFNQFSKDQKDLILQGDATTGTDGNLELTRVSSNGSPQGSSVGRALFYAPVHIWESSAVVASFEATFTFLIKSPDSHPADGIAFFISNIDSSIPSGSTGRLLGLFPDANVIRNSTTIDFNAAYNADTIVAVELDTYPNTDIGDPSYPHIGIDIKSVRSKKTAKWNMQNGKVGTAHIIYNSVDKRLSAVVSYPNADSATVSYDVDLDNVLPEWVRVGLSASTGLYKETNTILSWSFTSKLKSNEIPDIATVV

For `CCCCc1cn(C[C@H](Cc2ccccc2)NC(=O)N[C@H](CO)CCc2oc(C(C)=O)c(C(=O)OC)c2C(=O)OC)nn1`, the composite z-score with Albumin (Bos taurus) was 0.25; in [2] it was 0.328; in assay [3], -0.12; in assay [4], 0.151; in assay [5], 0.607; in [6] it was 0.0969. The results for the composite z-score (with Sam68 (KHDRBS1); in assay [7]; in assay [8]) were 1.25, 0.756 and 0.859, respectively. Further, the composite Z-score in assay [1] was 0.119 (inactive).

As for `COCCOC(=O)N1C(=O)[C@@]2(c3cc(C#CC4=CCCCC4)ccc31)[C@H](C(=O)Nc1nc3ccccc3s1)[C@H]1C(=O)O[C@H](c3ccccc3)[C@H](c3ccccc3)N1[C@@H]2c1ccc(OCCO)cc1`, the composite z-score is 0.1 in the assay with Albumin (Bos taurus); 0.0286 in assay [2]; -0.148 in assay [3]; 0.0924 in [4]; 0.417 in [5]; 0.338 in assay [6]. The results for the composite z-score (with Sam68 (KHDRBS1); in assay [7]; in assay [8]) were 1.16, 0.984 and 1.03, respectively. The composite Z-score in [1] was -0.114 (inactive).

For `O=C1c2ccccc2[C@@]2(Cc3ccccc3N(CC(F)(F)F)C2=O)[C@H](c2ccc(CO)cc2)N1Cc1ccccc1Cl`, the composite z-score is -0.465 with Albumin (Bos taurus); -0.191 in assay [2]; -0.228 in assay [3]; -0.227 in assay [4]; -0.0414 in [5]; -0.153 in assay [6]. Moreover, the composite z-score with Sam68 (KHDRBS1) worked out at 0.428; in assay [7], 0.929; in assay [8] it was 0.409. Besides, the composite Z-score in [1] is 0.142 (inactive).

Consider `COc1ccc(CCN2C(=O)[C@@]3(Cc4ccccc42)c2ccccc2C(=O)N(Cc2ccccc2C(F)(F)F)[C@H]3c2ccc(CO)cc2)cc1`, for which the composite z-score with Albumin (Bos taurus) is -0.951; in assay [2], -0.0718; in [3], -0.193; in assay [4], 0.107; in assay [5], 0.387; in assay [6], 0.184. The values for the composite z-score (in the assay on Sam68 (KHDRBS1); in assay [7]; in assay [8]) were 0.242, 0.736 and 1.13, respectively. For the same compound, the composite Z-score in [1] was 0.319 (inactive).

With `O=C(NCc1ccc(F)cc1)[C@H]1C[C@H]2C(=O)N[C@@H](Cc3ccccc3)C(=O)N2[C@H]1c1ccc(O)cc1`, the composite z-score with Albumin (Bos taurus) is -1.22; in assay [2], -0.323; in [3] it was -0.159; in assay [4], 0.606; in assay [5] it was 1.56; in assay [6] it was -0.516. For the same compound, the composite z-score was -0.109 in the assay on Sam68 (KHDRBS1), 0.371 in [7] and 0.368 in [8]. Further, in assay [1], the composite Z-score was 0.239 (inactive).

With `COC(=O)[C@@]1(Cc2ccccc2)[C@H]2c3cc(C(=O)N4CCCC4)n(Cc4nc5ccccc5[nH]4)c3C[C@H]2CN1C(=O)c1ccccc1`, the composite z-score in the assay with Albumin (Bos taurus) amounted to 1.03; in assay [2] it was 0.537; in assay [3], 0.404; in [4], 0.653; in assay [5] it was 3.34; in [6], 0.988. Further, the composite z-score in the assay with Sam68 (KHDRBS1) was 1.3; in [7], -0.72; in [8] it was 0.912. Moreover, the composite Z-score in assay [1] is 0.579 (inactive).

On to `Cc1ccc(C(C)CC(O)C2C=CC3C(=O)N(C)C(=O)C3N2NC(=O)OC(C)(C)C)o1` (stereo not given), for which the composite z-score with Albumin (Bos taurus) is 1.01; in [2], 0.18; in assay [3] it was -0.0925; in assay [4], 0.642; in assay [5], 2.44; in assay [6], 0.934. Besides, the composite z-score came to 1.21 with Sam68 (KHDRBS1), 0.541 in assay [7] and 1.05 in [8]. In assay [1], the composite Z-score was 1.31 (inactive).

Take `[N-]=[N+]=Nc1ccccc1C[C@@]1(C(=O)NCCN2CCOCC2)N=C(c2ccc(OCCCO)cc2)O[C@@H]1c1ccccc1`: the composite z-score with Albumin (Bos taurus) is 0.831; in assay [2], 0.144; in assay [3], -0.221; in [4], 0.468; in assay [5], 2.87; in assay [6], 0.872. Also, the composite z-score with Sam68 (KHDRBS1) is 1.3; in assay [7] it was -0.11; in assay [8], 1.11. Moreover, the composite Z-score in [1] is 0.255 (inactive).

As for `CCCCN1CC=CC23O[C@@H]4C=CCOC(=O)[C@@H]4[C@H]2C(=O)N(CCCCCO)[C@@H]3C1=O` (stereo not given in full), the composite z-score in the assay with Albumin (Bos taurus) is 0.914; in assay [2], -0.199; in [3], -0.0422; in assay [4] it was 0.858; in assay [5], 1.8; in assay [6] it was 1.3. Besides, the figures for the composite z-score (with Sam68 (KHDRBS1); in [7]; in assay [8]) were -0.445, -0.769 and -1.08, respectively. Also, the composite Z-score in assay [1] was 0.102 (inactive).

Consider `O=C1OCCC/C=C\[C@H]2OC34C=CCN(CCN5CCOCC5)C(=O)[C@H]3N(CCCO)C(=O)[C@@H]4C12` (stereo not given in full), for which the composite z-score in the assay with Albumin (Bos taurus) is -0.843; in [2], -0.182; in assay [3] it was -0.178; in [4], 0.888; in assay [5], 3.72; in [6], 1.6. Besides, the composite z-score is -0.284 in the assay with Sam68 (KHDRBS1), -0.575 in [7] and 0.167 in assay [8]. Besides, the composite Z-score in assay [1] was 0.546 (inactive).

With `O=C1C2C=CC(C(O)C(c3ccccc3)c3ccccc3)N(n3cnnc3)C2C(=O)N1Cc1ccccc1` (stereo not given), the composite z-score in the assay with Albumin (Bos taurus) is 0.057; in [2], 0.116; in [3], -0.0294; in assay [4] it was 0.635; in [5], 2.61; in assay [6] it was 0.599. In addition, the composite z-score with Sam68 (KHDRBS1) is 1.3; in assay [7], 0.121; in [8], 1.07. Further, in assay [1], the composite Z-score is 0.0479 (inactive).

As for `Cc1ccc(C(C)CC(O)C2C=CC3C(=O)N(c4ccccc4)C(=O)C3N2Nc2ccc([N+](=O)[O-])cc2)o1` (stereo not given), the composite z-score was found to be 0.861 in the assay with Albumin (Bos taurus); 0.222 in assay [2]; 0.0129 in [3]; 0.788 in assay [4]; 1.96 in assay [5]; 0.67 in [6]. In addition, the values for the composite z-score (in the assay with Sam68 (KHDRBS1); in assay [7]; in assay [8]) were 1.32, 0.595 and 0.977, respectively. Besides, the composite Z-score in [1] is -0.608 (inactive).

Take `COCCOC(=O)N1C(=O)[C@@]2(c3ccccc31)[C@H](c1ccccc1OCCO)N1[C@H](c3ccccc3)[C@H](c3ccccc3)OC(=O)[C@H]1[C@@H]2C(=O)Nc1nc2ccccc2s1`: the composite z-score with Albumin (Bos taurus) is 0.665; in assay [2], 0.133; in assay [3], -0.089; in [4] it was 0.481; in assay [5], 1.52; in assay [6] it was 1.69. Also, the composite z-score in the assay with Sam68 (KHDRBS1) was 1.31; in assay [7], 0.651; in [8] it was 1.18. The composite Z-score in assay [1] is 0.746 (inactive).

Regarding `CC(=O)N1Cc2ccccc2C[C@@]2(COC(c3ccc(OCCCO)cc3)=N2)C1=O`, the composite z-score was 0.707 with Albumin (Bos taurus); 0.286 in [2]; 0.16 in assay [3]; 0.669 in [4]; 2.38 in assay [5]; 0.16 in assay [6]. The composite z-score stood at 1.3 with Sam68 (KHDRBS1), 0.341 in assay [7] and 1.15 in [8]. Moreover, in assay [1], the composite Z-score is -0.151 (inactive).

With `C=CC[C@]12N=C(c3ccc(OCCCO)cc3)O[C@H]1c1ccccc1N(Cc1ccccc1)C2=O`, the composite z-score was -0.0059 with Albumin (Bos taurus); 0.0225 in assay [2]; -0.078 in assay [3]; 0.669 in assay [4]; 2.12 in assay [5]; 0.38 in assay [6]. In addition, the composite z-score in the assay with Sam68 (KHDRBS1) worked out at 0.98; in assay [7] it was 0.317; in [8], 0.385. In addition, the composite Z-score in assay [1] is 1.2 (inactive).

On to `O=C1O[C@H](c2ccccc2)[C@H](c2ccccc2)N2[C@H]1[C@@H](C(=O)Nc1nc3ccccc3s1)[C@]1(C(=O)Nc3ccc(C#CCCO)cc31)[C@H]2c1ccc(OCCO)cc1`, for which the composite z-score with Albumin (Bos taurus) was determined as 0.797; in assay [2] it was 0.134; in [3] it was 0.0785; in assay [4], 0.419; in assay [5] it was 1.42; in assay [6], 0.516. For the same compound, the values for the composite z-score (in the assay with Sam68 (KHDRBS1); in [7]; in [8]) were 1.32, 0.586 and 1.09, respectively. Further, the composite Z-score in assay [1] was 0.0956 (inactive).
